Assay: binders of probe aFSTL3 on microarray, primary screen, stem cell growth factor project, biochemical, small-molecule microarray, fluorescence 635/667 (AID 1064);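 also: measures binding of the biotinylated anti-FSTL3 antibody to printed compounds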
Conditions: higher = more signal

Structure (SMILES) | composite z-score
C=CCC(OC(C)=O)[C@@H]1[C@@H](N(Cc2cc3ccccc3o2)C(=O)Cc2ccc(OC)cc2)c2cc(OCCCO)ccc2N1C(=O)c1ccc2ccccc2n1 (some centres undefined) | -0.0558
C=C(COC)/C(=C/C[C@@H](OC(C)=O)c1ccccc1OCCO)c1cnc2ccccc2c1 | -0.0428
Cc1ccc(S[C@]2(C(=O)NCC(F)(F)F)CC(=O)N(Cc3ccccc3C(F)(F)F)[C@@H]2c2ccc(CO)cc2)cc1 | 0.953
C=CCC(OC(C)=O)[C@@H]1[C@@H](N(Cc2cccc3ccccc23)C(=O)Cc2ccc(OC)cc2)c2cc(OCCCO)ccc2N1C(=O)c1ccc2ccccc2c1 (some centres undefined) | 0.175
COc1ccc([Si](C)(C)[C@@H]2[C@@H](CC(=O)N(CCO)Cc3ccccc3)O[C@]3(C(=O)N(Cc4ccc(N5C(=O)c6cccc7cccc5c67)cc4)c4ccccc43)[C@H]2C)cc1 | -0.0031
COC(=O)[C@@]1(Cc2ccc(OC)cc2)[C@H]2c3cc(C(=O)N(C)C)[nH]c3C[C@H]2CN1C(=O)c1ccccc1 | -0.231
CCOc1cc(C(O)C2C=CC3C(=O)N(c4ccccc4)C(=O)C3N2Nc2ccccc2F)ccc1O (centres undefined) | 2.51
O=C1O[C@@H](c2ccccc2)[C@@H](c2ccccc2)N2[C@@H](c3ccc(OCCO)cc3)[C@]3(C(=O)Nc4ccc(C#CC5(O)CCCCCC5)cc43)[C@@H](C(=O)O)[C@H]12 | 0.0507
COc1ccc(C(=O)Nc2ccc(CN3C(=O)[C@@]4(O[C@@H](CCn5cc(CCO)nn5)[C@H]([Si](C)(C)c5ccc(OC)cc5)[C@H]4C)c4ccccc43)cc2)cc1 | -0.249

Reference: PubChem BioAssay
